Results filed as inconclusive are left out. Entries that show only a call come without a potency. Unmarked numbers belong to inactive results. Activity calls are given as the source filed them. The call rests on the fitted dose curve; in most records, active means well fitted curve in the direction sought with a large enough effect; inconclusive means small, poorly fitted or top-dose-only effect, or another doubt; inactive means no such curve, though single readings can be large; an effect the other way counts as inactive or inconclusive. Peptide text beside a SMILES is read from it.
Legend:
[1] = target: Cellular tumor antigen p53 (Homo sapiens) (UniProt P04637); experiment: Primary qHTS for small molecule compounds that upregulate eGFP-tagged delta133p53alpha (in N-terminal) cells. (AID 2060322); settings: NCI-H358 eGFP-delta133p53alpha fluorescence, 24 h; activation: stronger effect = higher value; further: nearly all actives have a fitted effect of over 75% in size; further: potency means the concentration at half of the fitted maximal effect;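 on activation: cells pre-induced with doxycycline then dosed without doxycycline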
Sequence of Cellular tumor antigen p53 (Homo sapiens) (P04637 whole entry, looked up): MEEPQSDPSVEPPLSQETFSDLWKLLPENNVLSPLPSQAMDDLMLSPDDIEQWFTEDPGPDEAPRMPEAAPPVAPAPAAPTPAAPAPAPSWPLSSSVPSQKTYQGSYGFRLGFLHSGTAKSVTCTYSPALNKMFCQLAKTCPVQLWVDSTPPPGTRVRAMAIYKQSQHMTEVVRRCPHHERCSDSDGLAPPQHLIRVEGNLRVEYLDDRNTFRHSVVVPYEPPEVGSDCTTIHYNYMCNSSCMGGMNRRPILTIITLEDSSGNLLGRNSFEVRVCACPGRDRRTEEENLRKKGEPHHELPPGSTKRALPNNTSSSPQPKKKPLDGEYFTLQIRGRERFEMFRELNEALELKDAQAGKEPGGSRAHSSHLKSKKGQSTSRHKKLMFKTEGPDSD
Method in brief: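 NCI-H358 cells pre-induced 24 h with 10 ng/ml doxycycline for eGFP-delta133p53alpha, plated dox-free and exposed 24 h at 37C to titrated compounds. Fixed, Hoechst-stained; gated GFP peak intensity by laser scanning cytometry, normalized to DMSO (0%) and 57.5 uM 5-azacytidine (100%).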

[2] = target: Aldehyde dehydrogenase, mitochondrial (Homo sapiens) (UniProt P05091); experiment: qHTS for Inhibitors of the Aldehyde Dehydrogenase Family (ALDH2) Primary screen (AID 2061308); settings: ALDH2 enzyme inhibition qHTS, 1536-well; series mostly up to 56 µM; further: nearly all actives have a fitted effect of over 55% in size
[3] = target: Retinaldehyde dehydrogenase 3 (Homo sapiens) (UniProt P47895); experiment: qHTS for Inhibitors of the Aldehyde Dehydrogenase Family (ALDH1A3) Primary screen (AID 2061315); settings: ALDH inhibition qHTS; series mostly up to 56 µM

Row | Structure (SMILES) | activation [1] | Potency [2] | Potency [3] | Potency [1]
1 | C[C@@H]1O[C@@H](OC[C@H]2O[C@@H](OC(CCCCc3ccc(O)cc3)CCc3ccc(O)cc3)[C@H](O)[C@@H](O)[C@@H]2O)[C@H](O)[C@H](O)[C@H]1O (some centres undefined) | 6.11% | inactive | inactive | –
2 | COc1ccc([C@H]2OC[C@H]3O[C@@H](O[C@H]4[C@@H]2NC[C@@H]4O)[C@H](O)[C@H]3O)cc1 | – | inactive | inactive | 5.24 µM (active)
3 | O=C(O)c1cccc(CN2C(=O)/C(=C(\c3ccccc3)c3ccc(Cl)cc3)c3ccccc32)c1 | -4.46% | inactive | inactive | –
4 | CC1(C)CC[C@]2(C(=O)O)[C@H](O)C[C@]3(C)C(=CCC4[C@@]5(C)CC[C@H](O[C@@H]6O[C@H](CO[C@@H]7OC[C@H](O)[C@H](O)[C@H]7O[C@@H]7OC[C@@H](O)[C@H](O)[C@H]7O)[C@@H](O)[C@H](O)[C@H]6O[C@@H]6O[C@H](CO)[C@@H](O)[C@H](O)[C@H]6O)C(C)(C)C5CC[C@]43C)[C@@H]2C1 (some centres undefined) | -17.6% | inactive | inactive | –
5 | C#CCOc1ccc2c(c1)c(-c1ccc(C(C)C)cc1)nc(=O)n2C(C)C | -0.893% | inactive | inactive | –
6 | COC(=O)C1=CO[C@@H](O[C@@H]2O[C@H](CO)[C@@H](O)[C@H](O)[C@H]2O)[C@@H]2[C@@H](C)[C@@H](O)C(O)[C@H]12 (some centres undefined) | 14.5% | inactive | inactive | –
7 | CCc1cc(S(=O)(=O)O)c2cc(C(C)C)cccc1-2 | 4.33% | inactive | inactive | –
8 | CCCCCCCOc1cc2c(cc1/C(C)=C/c1ccc(C(=O)O)cc1)C(C)(C)CCS2(=O)=O | 3% | inactive | inactive | –
9 | CC1=CC23[C@H](C=C(C(=O)O)[C@@H]2COC(=O)[C@]3(O)CO)[C@@H]1C (some centres undefined) | -6.87% | inactive | inactive | –
10 | C=C1/C(=C/C=C2\CCC[C@]3(C)[C@@H]([C@H](C)CC[C@@H](O)C(C)(C)O)CC[C@@H]23)C[C@@H](O)C[C@@H]1O | 10.3% | inactive | inactive | –
11 | C/C(=C\C1CCC(C)C2CCC3(C)OC123)C(=O)O (centres undefined) | 8.04% | inactive | inactive | –
12 | C=C1CC2C(C)(CCC(=O)O)C(C(C)(C)O)CCC2(C)C2(C(=O)OC)C(=O)C(C)(O)C(=O)C12C (centres undefined) | -21.4% | inactive | inactive | –
13 | C=C(C)[C@@]1(O)C[C@@]2(C)C(=CC1=O)CC[C@@H](O)[C@@H]2C | -3.82% | inactive | inactive | –
14 | O=C1N(CC2CCCCN2)CCN1c1ccccc1 (centres undefined) | 5.73% | inactive | inactive | –
15 | CCCCCOc1ccc(C2SC(=O)NC2=O)cc1OCC (centres undefined) | 2.33% | inactive | inactive | –
16 | CC1NC(=O)CNC(=O)C(C(C)C)NC(=O)C2CCCN2C(=O)C(C(C)C)NC(=O)C(Cc2c[nH]c3ccccc23)NC1=O (centres undefined) (cyclo(GAWVPV); configuration not given here) | 3.57% | inactive | inactive | –
17 | COC(=O)[C@H](Cc1cccc(C(=N)N)c1)[C@@H](C)NC(=O)c1ccc(-c2cc[n+]([O-])cc2)cc1 | 8.93% | inactive | inactive | –
18 | CC1=CC2/C=C(\C)CCC3OC(C)(C)OC3CCC(=O)C23C(=O)NC(CC(C)C)C3C1C (centres undefined) | -10.7% | inactive | inactive | –
19 | CC(=O)OCC(=O)[C@@]12O[C@@H]1C[C@H]1[C@@H]3CC=C4C[C@@H](O)CC[C@]4(C)[C@H]3CC[C@@]12C | 29% | inactive | inactive | –
20 | C[C@]1(CO)CCC[C@]2(C)C3=C(CCC12)COC3 (some centres undefined) | -8.04% | inactive | inactive | –
21 | CC(C(=O)O)C1CCC2(C)C3C(=O)C=C4C(CCC(=O)C4(C)C)C3(C)CCC12C (centres undefined) | -15.2% | inactive | inactive | –
22 | OC[C@H]1O[C@@H](OCc2ccccc2)[C@H](O[C@@H]2OC[C@@H](O)[C@H](O)[C@H]2O)[C@@H](O)[C@@H]1O | -14.3% | inactive | inactive | –
23 | CC(CCC1(O)OC2CC3C4CC=C5C[C@@H](O[C@@H]6O[C@H](CO)[C@@H](O[C@@H]7O[C@@H](C)[C@H](O)[C@@H](O)[C@H]7O)[C@H](O)[C@H]6O[C@@H]6O[C@@H](C)[C@H](O)[C@@H](O)[C@H]6O)CC[C@]5(C)C4CC[C@]3(C)[C@@]2(O)[C@@H]1C)CO[C@@H]1O[C@H](CO)[C@@H](O)[C@H](O)[C@H]1O (some centres undefined) | -8.04% | inactive | inactive | –

Reference: PubChem BioAssay (NCATS)
